Experimental findings from PubChem BioAssay (NCATS) are described below.

Records with an inconclusive call do not appear. Unmarked numbers belong to inactive results. Calls of active or inactive are those of the source. Calls come from the whole dose curve. Square brackets hold non-standard residues; d marks the D form. Peptide text beside a SMILES is read from it. * marks the point of attachment. Benzoyl(4-tBu) = CC(C)(C)c1ccc(C(=O)*)cc1; Lys(Et2) = CCN(CC)CCCC[C@H](N)C(=O)O
% is set by controls: 0 for no effect and ±100 for the full control effect; potency is the fitted concentration of half-maximal effect.

The nature of this test: Cytotoxicity counterscreen for inhibitors of SARS-CoV-2 cell entry (AID 1645845). Note: nearly all actives have a fitted effect of over 50% in size. The note with it: cell viability (SARS-CoV-2 entry assay cells); series mostly up to 57.1 µM; activity change, negative = cytotoxicity: at the top concentration. The method in brief:
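HEK293-ACE2 cells (Expi293F stably expressing human ACE2) seeded overnight, then compound for 1 h plus 48 h at 37C. Viability as ATP content by luminescence; normalized to wells with cells and media-only wells.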
On to `Cc1ccc(NC(=O)c2ccc(CN3CCNCC3)cc2)cc1Nc1nccc(-c2cccnc2)n1`, for which the Potency was 25.1 µM (active).
As to `Nc1cc(COc2c(Cl)cc(C[C@H](N)C(=O)O)cc2Cl)c2oc(-c3ccccc3)nc2c1`, the molecule was called inactive.
Consider `CCCCCCCCCCCCC[N+](C)(C)Cc1ccccc1`, for which the Potency is 20 µM (active).
With `CC1=C(c2ccc(O)cc2)[C@H](c2ccc(OCCN3CCCCC3)cc2)Oc2cc(O)ccc21`, the “activity change, negative = cytotoxicity” value is -1.39%.
On to `Cc1cc(O[C@@H](CCC(F)(F)F)c2ccc(C(=O)NCCC(=O)O)cc2)cc(C)c1-c1ccc(C(C)(C)C)cc1`, for which the molecule was classed as inactive.
For `C1=C/COCc2cc(ccc2OCCN2CCCC2)Nc2nccc(n2)-c2cccc(c2)COC/1`, the Potency was 7.08 µM (active).
For `CN(C)CCNC(=O)COc1c2cccc1Cc1cccc(c1OCC(=O)NCCN(C)C)Cc1cccc(c1OCC(=O)NCCN(C)C)Cc1cccc(c1OCC(=O)NCCN(C)C)C2`, the activity change, negative = cytotoxicity was -11.8% [at 11.3 µM].
Consider `COCCNc1cc(NC(=O)N2CCCc3cc(CN4CCN(C)CC4=O)c(C=O)nc32)ncc1C#N`, for which the activity change, negative = cytotoxicity is 2.9% [at 11.3 µM].
With `CC1(C)CC[C@]2(C(=O)O)CC[C@]3(C)C(=CC[C@@H]4[C@@]5(C)C[C@@H](O)[C@H](O)C(C)(C)[C@@H]5CC[C@]43C)[C@@H]2C1`, the molecule was classed as inactive.
Same read-out and setting: the value for `CC(C)C[C@@H]1NC(=O)[C@@H](C(C)C)NC(=O)[C@@H]2CCCN2C(=O)[C@@H](CC(=O)O)NC(=O)[C@@H](Cc2c[nH]c3ccccc23)NC1=O` (cyclo(L[dW][dD]P[dV])) was “inactive”.
For the molecule `O=S(=O)(NCCNC/C=C/c1ccc(Br)cc1)c1cccc2cnccc12`, the “activity change, negative = cytotoxicity” value was -16%.
Still for that read-out and setting: the value for `O=C(NCC(=O)N1CCCC1)Nc1ccc2cnccc2c1` was -11.2%.
With `CC(C)C(=O)OCC(=O)[C@@]12O[C@H](C3CCCCC3)O[C@@H]1C[C@H]1[C@@H]3CCC4=CC(=O)C=C[C@]4(C)[C@H]3[C@@H](O)C[C@@]12C`, the “activity change, negative = cytotoxicity” value is -7.93%.
In the case of `COc1c(C)cc(NC(=O)c2nn(Cc3ccc(F)cc3)c3c2CN(C(=O)c2ccc[nH]2)C[C@]3(C)C(N)=O)cc1C`, the “outcome” value is “inactive [at 19 µM]”.
As for `Cc1cc(C)c2c(c1)[C@@H](N(Cc1cc(C(F)(F)F)cc(C(F)(F)F)c1)c1nnn(C)n1)CCCN2CC1CCC(C(=O)O)CC1` (stereo not given in full), the molecule was called inactive.
Turning to `c1ccc(CNCc2ccc(CN3CCCNCCNCCCNCC3)cc2)nc1`, the “activity change, negative = cytotoxicity” value is 4.7%.
Consider `O=C(O)C1=CO[C@@H](O[C@@H]2O[C@H](CO)[C@@H](O)[C@H](O)[C@H]2O)[C@@H]2C(CO)=CC[C@H]12`, for which the result was inactive.
`COC1CCC(N2C(=O)CNc3ncc(-c4ccc(C(C)(C)O)nc4)nc32)CC1` (stereo not given): the Potency is 7.94 µM (active).
In the case of `Cc1cc(C)cc(NC(=O)Cc2ccc(OC(C)(C)C(=O)O)cc2)c1`, the “activity change, negative = cytotoxicity” value is -12.4%.
For `O=C(NC[C@H](O)CN1CCc2ccccc2C1)c1cc(NC2COC2)ncn1`, the “activity change, negative = cytotoxicity” value was -16.3%.
With `Nc1nccn2c(C3CCC(C(=O)O)CC3)nc(-c3cc4cccc(Cl)c4[nH]3)c12` (stereo not given), the “activity change, negative = cytotoxicity” value is -11.7%.
In the case of `CC(C)Cc1ccc([C@@H](C)C(=O)NS(C)(=O)=O)cc1`, the call was inactive.
As to `Cc1cn(CCN2CCN(c3ccccc3-c3cc(C#N)cc(C(=O)NCCCN4CCCC4)c3)CC2)c2ccccc12`, the Potency was 35.5 µM (active).
As to `COc1ccc(-c2oc3ncnc(N)c3c2-c2ccc(NC(=O)Nc3cc(C(F)(F)F)ccc3F)cc2)cc1`, the “activity change, negative = cytotoxicity” value was -2.39%.
Regarding `COc1ccc(-c2cc(C(O)C3CCCCN3)c3ccccc3n2)cc1` (stereo not given), the Potency is 14.1 µM (active).
With `C=CCNC1=C2C[C@@H](C)C[C@H](OC)[C@H](O)[C@@H](C)/C=C(\C)[C@H](OC(N)=O)[C@@H](OC)/C=C\C=C(/C)C(=O)NC(=CC1=O)C2=O`, the Potency was 25.1 µM (active).
For `CCN(CC)CCCC[C@H](NC(=O)[C@H](CC(C)C)NC(=O)[C@H](C)NC(=O)[C@H](Cc1ccccc1)NC(=O)c1ccc(C(C)(C)C)cc1)C(=O)N[C@@H](CO)C(=O)OC` ({Benzoyl(4-tBu)}-FAL[Lys(Et2)]S-OMe), the “activity change, negative = cytotoxicity” value was -17.4%.
On to `CC(C)(CO)n1cc(C(=O)c2cncc(NC(=O)Cc3ccc(Cl)cn3)c2)c2cnc(N)nc21`, for which the molecule was classed as inactive.
With `Cc1c[nH]c(/C=C2\C(=O)Nc3ccccc32)c1CCC(=O)O`, the “activity change, negative = cytotoxicity” value was -21.1%.
Turning to `Cc1nc(NC(=O)N2CCC[C@H]2C(N)=O)sc1-c1ccnc(C(C)(C)C(F)(F)F)c1`, the “activity change, negative = cytotoxicity” value was -10.7%.
For `O=c1oc2c(C3OCCCO3)c(O)ccc2c2c1CNCC2`, the “activity change, negative = cytotoxicity” value was -3.46%.
Take `COc1cc2nccc(Oc3ccc(NC(=O)c4cn(C(C)C)c(=O)n(-c5ccc(F)cc5)c4=O)cc3F)c2cc1OC`: the “activity change, negative = cytotoxicity” value is -2.69%.
For `CCC(=O)N1CCOc2c(cc(-c3cc(OC)cc(OC)c3)cc2C(=O)N[C@H]2CCCN(C)C2)C1`, the molecule was classed as inactive.
For the molecule `CNC(=O)[C@H]1O[C@@H](n2cnc3c(NCc4cccc(I)c4)nc(Cl)nc32)[C@H](O)[C@@H]1O`, the “activity change, negative = cytotoxicity” value is -26.1%.
For `CN[C@@H](C)C(=O)N[C@H](C(=O)N1CCC[C@H]1c1nc(C(=O)c2ccc(F)cc2)cs1)C1CCCCC1`, the “activity change, negative = cytotoxicity” value is -7.89%.
On the same count and under the same terms, the value for `COc1ccccc1C(=O)Nc1cc2c(cc1N1CCCC1)n(C)c(=O)n2C` was -0.791%.
Regarding `COC(=O)N1CC2(CC2)C[C@H](C(=O)NO)[C@H]1C(=O)N1CCN(c2ccccc2)CC1`, the call was inactive.
For `CC1CCC(n2c3cnccc3c3cnc(Nc4ccc5c(n4)CCN(C(=O)CO)C5)nc32)CC1` (stereo not given), the activity change, negative = cytotoxicity is 4.82% [at 11.3 µM].
On to `COc1cc(-c2cn(C)c(=O)c3cnccc23)c(OC)cc1CN(C)C`, for which the result was inactive.
On to `CC1(N)CCN(c2cccnc2NC(=O)c2nc(-c3ncccc3C(F)(F)F)cnc2N)CC1`, for which the “activity change, negative = cytotoxicity” value is 1.95%.
